Laboratory results published in PubChem BioAssay AID1467 (National Center for Advancing Translational Sciences (NCATS), 2008).
Hit rate of the full screen: of about 230,000 compounds, fewer than 10 were called active. Calls follow the shape of the dose curve; as a rule, active = well fitted curve in the direction sought with a large enough effect; inconclusive = small, poorly fitted or top-dose-only effect, or effect the other way, or another doubt; inactive = no such curve, though single readings can be large or run the other way. Only a sample is shown.

Biological target: Alpha-galactosidase A (Homo sapiens) (UniProt P06280)
Test: qHTS Assay for Inhibitors of Human alpha-Galactosidase at pH 4.5.
Details: purified enzyme, 4-MU-alpha-Gal fluorescence; series mostly up to 105 µM
Text: NIH Chemical Genomics Center [NCGC]
NIH Molecular Libraries Probe Production centers Network [MLPCN]
Assay Submitter (PI): Wei Zheng
Alpha-galactosidase is a homodimeric glycoprotein that hydrolyzes the terminal alpha-galactosyl moieties from glycolipids and glycoproteins. Deficiency of this enzyme results in Fabry Disease with progressive accumulation of globotriaosylceramide and other glycosphingolipids in vascular endothelial cells that causes renal failure, myocardial infarction and stroke, and premature death in patients. It has been reported that the improper folding and trafficking of alpha-galactosidase resulting from the genetic mutations may account for a significant numbers of Fabry patients. […] We optimized this alpha-galactosidase assay in 1536-well plate format for identifying the novel small molecule inhibitors with the structures other than the sugar analogs in order to develop the new pharmacological chaperones. Although this assay has the same protocol as PubChem AID 992, this is a separate project and, therefore, is published as a separate assay
NCGC Assay Protocol Summary:
This is a fluorogenic enzyme assay with 4-Methylumbelliferyl alpha-D-galactopyranoside as the substrate and human […] as the enzyme preparation. Upon the hydrolysis of this fluorogenic substrate, the resulting product, […]. 4-Methyllumbelliferone, can be excited at 365 nm and emits at 440 nm. This fluorescence which can be detected by a standard fluorescence plate reader. Data were normalized to the controls for basal activity (without enzyme) and 100% activity (with enzyme). In the AC50 values were determined from concentration-response data modeled with the standard Hill equation.
Assay buffer: 50 mM citric acid (titrated with potassium phosphate to pH 4.5), 0.005% Tween-20, pH 4.5. (pH 4.5 is an optimal condition for this enzyme assay)
1536-well assay protocol for the human alpha-galactosidase:
(1) Add 2 ul/well of enzyme (12 nM final)
(2) Add 23 nL compounds in DMSO solution. The final titration was 0.7 nM to 77 uM.
(3) Add 1 ul of substrate (400 uM final)
(4) Incubate at room temperature for 20 min.
(5) Add 2 ul stop solution (1M NaOH and 1M Glycine mixture, pH 10)
(6) Detect the assay plate in a ViewLux plate reader (PerkinElmer) with Ex=365 nm and Em=440nm.
Keywords: MLSMR, MLPCN, NIH Roadmap, qHTS, NCGC, : Alpha-galactosidase, Fabry Disease, pharmacological chaperone, chaperone therapy

Chain of Alpha-galactosidase A (Homo sapiens) (P06280 whole entry, looked up): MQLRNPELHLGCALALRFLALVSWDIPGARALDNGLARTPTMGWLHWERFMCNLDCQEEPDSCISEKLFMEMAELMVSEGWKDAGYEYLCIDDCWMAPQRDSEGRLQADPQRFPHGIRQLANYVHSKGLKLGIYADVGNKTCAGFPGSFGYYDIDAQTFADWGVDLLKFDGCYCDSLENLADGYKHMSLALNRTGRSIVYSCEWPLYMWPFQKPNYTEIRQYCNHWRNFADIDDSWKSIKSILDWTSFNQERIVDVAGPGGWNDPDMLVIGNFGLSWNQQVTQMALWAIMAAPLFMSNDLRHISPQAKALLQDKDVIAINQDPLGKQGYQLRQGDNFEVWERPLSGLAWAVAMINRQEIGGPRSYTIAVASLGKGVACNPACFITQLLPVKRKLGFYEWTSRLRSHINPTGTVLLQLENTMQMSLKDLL

Activity change, negative = inhibition, inactive:
O=C(Nc1ccc(Br)cn1)C1CCN(S(=O)(=O)c2cccs2)CC1, Cc1c(/C=N\NC(=O)c2cc3ccccc3o2)c2ccccc2n1C, Nc1cccc(S(=O)(=O)Nc2ccc(SC(F)F)cc2)c1, COc1ccc(-n2cc(CNC3CCOCC3)c(-c3cccc(F)c3)n2)cc1, Cc1cc(NC(=O)CSCc2nc(-c3cccc(Cl)c3)oc2C)no1, CCCCC/C=C\C[C@H](O)/C=C/C=C/C=C/[C@@H](O)CCCC(=O)O, N#CCSc1nn(-c2ccc(F)cc2)c(=S)s1, Cc1nnc(NC(=O)CCC(=O)N2CCC(C)CC2)s1, CCCNC(=O)c1c(Cl)cnn1-c1ccc(C)cc1, COC(=O)C/C=C/[C@@H](C)[C@H](NC(=O)OCC(Cl)(Cl)Cl)c1ccccc1, CC1(OC(=O)c2ccc(Cl)nc2)C(=O)Cc2cc(-c3ccsc3)ncc2C1=O (centres undefined), CC(=O)c1ccc(N2CCN(CC(=O)Nc3ccccc3N3CCOCC3)CC2)cc1, CCCc1ccc(OCc2ccc(C(=O)N/N=C/c3cccc([N+](=O)[O-])c3)o2)c(OC)c1, C/C=C1\C2C=C(C)CC1(N)c1ccc(=O)[nH]c1C2 (centres undefined), CCOC(=O)C1=C(O)/C(=C/c2cc(C)n(-c3ccccc3)c2C)N=C1C, CC[C@H](C)[C@@H](NC(=O)O[C@@H]1C(=O)c2cc(OC)ccc2O[C@H]1c1cccc(OC)c1)C(=O)OC, Cc1cc(C)cc(C(=O)NCC(=O)OCC(=O)N2CCCCC2)c1, O=C(CN1CCCCCC1)NCCN1C(=O)S/C(=C\c2ccccc2Cl)C1=O, Cc1ccccc1-c1ccc(C(=O)O)s1, Cc1nc(-c2ccccc2)sc1-c1nnc(C2CC2)o1, O=c1c(O)c(Br)ccc2c(Br)c(O)c(O)c(O)c12, O=C(CSc1nc2ccccc2o1)N/N=C/c1ccccc1C(=O)O, COc1cc(/C=C(/NC(=O)c2ccccc2)C(=O)Nc2cccc(O)c2)c([N+](=O)[O-])cc1OC, CN(CCc1cnn(C)c1)Cc1cn(C)nc1-c1ccccc1F, CC1=C2[C@@H](O)[C@H]([C@@H](C)C(=O)NCCC(C)C)CC[C@@]2(C)C=CC1=O, CC/C=C\C/C=C\C/C=C\C/C=C\C/C=C\C/C=C\CCC(=O)NC(C)C(=O)O (centres undefined), CCn1c(COc2c(C)cccc2C)nnc1SCc1nc2ccccc2c(=O)[nH]1, Cc1ccnc(NC(=O)CCC(=O)N(CC(=O)NCc2ccccc2)Cc2ccco2)c1, Cc1nc2c(ncn2-c2ccccc2)c(=O)n1NC(=O)CN1CCCC1, CC(=O)Nc1sc2c(c1C(c1cccc(F)c1)N1CCN(CCO)CC1)CCCC2 (centres undefined), CCCCC[C@H](O)/C=C/[C@@H]1[C@@H](CC(=O)CCC(=O)O)[C@@H](O)C[C@H]1O, O=C1C=C(c2ccccc2)CCC1, COc1ccc(NC(=O)C2CCC(CNc3c(N4CCCCC4)c(=O)c3=O)CC2)c(OC)c1 (centres undefined), COc1ccc(N2CCN(Cc3nnc(-c4ccccc4)o3)CC2)cc1, CC/C=C\C/C=C\C/C=C\C/C=C\C/C=C\C/C=C\CCC(=O)NCCc1ccc(O)c(O)c1, CCOC(=O)C1=NO[C@@]2(C=C(Br)C(=O)[C@H]3O[C@H]32)C1, C=CCn1c(CCNC(=O)c2cccs2)n[nH]c1=S, Cc1ccccc1NC(=O)c1ccc(COc2ccc3c(C)cc(=O)oc3c2)cc1, COC(=O)Cc1ccc(Oc2ncc(C(F)(F)F)cc2Cl)cc1, CONc1nc2nonc2nc1NOC, CCCCCCCCCCCCC(NC(C)=O)(C(=O)OCC)C(=O)OCC, CCN(CC)CC(=O)Nc1sc2c(c1C(=O)c1ccccc1C)CCC2, CCCCNC(=O)C1CCCN(S(=O)(=O)c2ccc(S(=O)(=O)NCC(C)C)cc2)C1 (centres undefined), CCOc1cc(NC(=O)CCl)c(OCC)cc1NC(C)=O, CCn1c(CN2C(=O)CSc3ccccc32)n[nH]c1=S, CCOC(=O)N1CCN(c2cc(C)c([N+](=O)[O-])cc2F)CC1, Cc1noc(C)c1C(=O)N(CC(=O)NC1CCCC1)Cc1ccccc1F, CC(C)Oc1ccc(CCc2nnc(SCC(=O)O)n2-c2ccccc2)cc1, Cc1ccccc1CSc1nnc(CCCCCNC(=O)OC(C)(C)C)o1, Cc1ccccc1CCN(CC(=O)NC1CCCCC1)C(=O)c1csnn1, CCc1c(O)nc(SCC(=O)Nc2ccccc2)n(C(C)CC)c1=O (centres undefined), COc1ccc(NC(=O)c2ccccc2[N+](=O)[O-])cc1OC, CC(C)(C)c1nnc(NC(=O)C2c3ccccc3Oc3ccccc32)s1, O=C(Nc1ccc(N2CCOCC2)nc1)c1c(F)cccc1F, COc1ccc(/C=C/CN2CCCC(C(=O)c3cc(F)ccc3F)C2)cc1 (centres undefined), Cc1cccc(CN2CCN(Cc3cnn(-c4ccccc4F)c3)CC2CCO)n1 (centres undefined), CCCCc1ccc(NC(=S)NCCCN2CCOCC2)cc1, C=CCC(C)(O)c1ccco1 (centres undefined), COc1c(O)cc2oc(-c3ccc(O)c(O)c3)cc(=O)c2c1O, O=C1OCCN1C(=O)[C@H]1[C@H](c2ccc(F)cc2)C(c2ccccc2)=NN1c1ccc(Br)cc1, C=C(C)C(=O)c1ccc(F)cc1, CC(C)(C)OC(=O)NCCCCC1=CC2=CC(=O)C(C)(OC(=O)c3cccs3)C(=O)C2=CO1 (centres undefined), C=C(C(C)=O)C(O)c1cccs1 (centres undefined), COc1ccc(C(=O)OCC(=O)NC(=O)CCSc2ccccc2)cc1, Cc1ccc(N2C(=O)C(CC(=O)Nc3cccc(F)c3)N(CCc3ccncc3)C2=O)cc1 (centres undefined), CCCCCCCCn1c2c(c(=N)c3c1CCC3)CCCC2, CN(c1ccc2nc3ccccc3c(=O)n2n1)C1CCCCC1, Cc1ccc(Nc2nc(N)nc(CN3CCN(Cc4ccccc4)CC3)n2)cc1Cl, Cc1ccc(NC(=O)c2csc3c2CCCC3)cc1
